CHX counter: counter-screen hit for Shiga toxin inhibitors, cycloheximide. cell reporter, cycloheximide protein synthesis inhibition counterscreen. max response, %. 300,000 compounds, 12% hits; in the data active = max response mostly above about 13%, no sharp cut-off; inactive = mostly below about 14%; also: read at 38.3 µM for the half of the compounds with a filed dose
LmPK inhibitor: inhibitors of Leishmania mexicana pyruvate kinase; Q27686; purified LmPK, Kinase-Glo ATP luminescence, 1 h; Potency, µM (highest dose often 57.5 µM), actives largely listed as inhibitors; 290,000 compounds, 0.37% hits; AID 1721
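Pyruvate kinase activity monitored as ATP production (luciferase luminescence). Conditions: 0.1 nM enzyme, 0.5 mM PEP, 0.1 mM ADP, 1 h, RT; normalized against uninhibited and no-enzyme wells.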
Shiga inhibitor: inhibitors of Shiga toxin in Vero cells. Vero cells, Shiga toxin protein synthesis inhibition reporter. inhibition, % at 38.7 µM. 290,000 compounds, 9.2% hits; in the data active = inhibition mostly above about 28%, no sharp cut-off; inactive = mostly below about 43%
FBPA Giardia inh: inhibitors of Giardia lamblia fructose-1,6-bisphosphate aldolase | 290,000 compounds, 0.71% hits | Potency, µM (titrated, usually from 59.6 µM), most hits filed as inhibitors | purified Giardia FBPA | AID 2451; also: nearly all actives have a fitted effect of over 55% in size
Target sequence (A8B2U2 whole entry, looked up): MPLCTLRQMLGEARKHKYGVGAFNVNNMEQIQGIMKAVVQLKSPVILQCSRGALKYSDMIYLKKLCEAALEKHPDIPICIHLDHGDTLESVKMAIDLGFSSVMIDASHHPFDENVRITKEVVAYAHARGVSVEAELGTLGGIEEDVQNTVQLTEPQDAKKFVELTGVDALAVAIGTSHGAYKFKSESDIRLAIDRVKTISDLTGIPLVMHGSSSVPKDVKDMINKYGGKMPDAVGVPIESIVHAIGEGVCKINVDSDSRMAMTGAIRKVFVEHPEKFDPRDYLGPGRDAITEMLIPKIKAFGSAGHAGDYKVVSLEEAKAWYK
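Giardia FBPA (40 nM reagent) was preincubated 10 min at RT with compound (up to 57.5 uM final), then substrate plus GAPDH/TPI/NAD/arsenate coupling system with diaphorase/resazurin was added; resorufin fluorescence (525/598 nm) was read after 20 min.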
RE007 growth inh: less growth of the S. pombe RE007 Vpr strain; 360,000 compounds, 0.21% hits; S. pombe RE007 Vpr strain, BacTiter-Glo ATP luminescence, 24 h; AID 651644; Potency, µM (doses to about 92.2 µM), usual class: inhibitors; active = well fitted falling curve with a large enough effect; inconclusive = small, poorly fitted or top-dose-only effect; inactive = no such curve, though single readings can be large or run the other way; also: nearly all actives have a fitted effect of over 50% in size
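Fission yeast strain RE007, carrying one chromosomally integrated HIV-1 vpr copy, was seeded at OD 0.01 in PMG+AL medium with 23 nL pinned compound. After 24 h at 30 °C and 99% humidity, viability was read by BacTiter-Glo luminescence.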
Tb PYK inh: inhibitors of Trypanosoma brucei pyruvate kinase. Q57TT1. TbPYK enzyme, Kinase-Glo Plus ATP luminescence, 45 min. Potency, µM (top dose mostly 76.8 µM), hits mostly inhibitors. 410,000 compounds, 0.12% hits; also: nearly all actives have a fitted effect of over 50% in size
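TbPYK + substrate in 50 mM TEA pH 7.2, 100 mM KCl, 10 mM MgCl2, 0.05% BSA, 0.01% Tween-20; cpd pinned; ADP 130 uM final; 45 min RT; Kinase-Glo Plus 10 min; luminescence endpoint.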
Each line names hits and unclear results; the compound was inactive in the other large screens. This is one part of a sample in which hits are shown more often than they occur. Unless noted, calls follow the shape of the dose curve; as a rule, active = well fitted curve in the direction sought with a large enough effect; inconclusive = small, poorly fitted or top-dose-only effect, or another doubt; inactive = no such curve, though single readings can be large; an effect the other way counts as inactive or inconclusive.

CC(C)OCCCNC(=O)CCCN1C(=O)CCn2nc(-c3cccn3C)cc21	none (no result: CHX counter, LmPK inhibitor, Shiga inhibitor, FBPA Giardia inh, RE007 growth inh)
CCCNC(=O)Nc1ccc(C(F)(F)F)cc1	CHX counter 18, Shiga inhibitor 43
CCCSCCCNC(=O)c1sc2nc(C)cc(C)c2c1-n1cccc1	none (no result: CHX counter, LmPK inhibitor, Shiga inhibitor, FBPA Giardia inh, RE007 growth inh)
CC1CCCCN1CCCNC(=O)c1ccc2c(c1)sc1nc(-c3ccc(F)cc3)cn12 (centres undefined)	none (no result: CHX counter, LmPK inhibitor, Shiga inhibitor, FBPA Giardia inh, RE007 growth inh)
[O-]/[N+](=C/c1cccnc1)c1ccc(Br)cc1	CHX counter 37, Shiga inhibitor 94
COc1ccccc1CNC(=O)COCc1cc(-c2ccc3c(c2)OCO3)on1	none (no result: CHX counter, LmPK inhibitor, Shiga inhibitor, FBPA Giardia inh, RE007 growth inh)
Cc1ccc(C(=O)Nc2ccc(C(=O)N/N=C/c3c[nH]c4ccccc34)cc2)cc1	none
CC1CCc2c(sc3nnn(CC(=O)Nc4c(C(C)C)cccc4C(C)C)c(=O)c23)C1 (centres undefined)	none (no result: CHX counter, LmPK inhibitor, Shiga inhibitor, FBPA Giardia inh, RE007 growth inh)
Cc1nc2cccnc2n1C1CCN(C(=O)Nc2ccc(Cl)cc2)CC1	none (no result: CHX counter, LmPK inhibitor, Shiga inhibitor, FBPA Giardia inh, RE007 growth inh)
O=C(O)CCC(=O)NNC(=O)CCC(=O)Nc1ccccc1	none
N#Cc1nc(COc2ccc(Br)cc2)oc1N1CCCCCC1	none
O=C(CSc1ncccn1)NCc1ccc(F)cc1	none
Cc1ccccc1Nc1cc(C(=O)NCCCN2CCN(c3cccc(Cl)c3)CC2)c2ccccc2n1	none (no result: CHX counter, LmPK inhibitor, Shiga inhibitor, FBPA Giardia inh, RE007 growth inh)
Cc1csc(N/N=C/c2c(F)cccc2Cl)n1	CHX counter 38, Shiga inhibitor 86
CCCC(=O)N1CCN(c2nc3ccc(CC)cc3s2)CC1	CHX counter 36, Shiga inhibitor 134 (no result: FBPA Giardia inh)
Cc1ccc(OCCn2c(=O)oc3ccc(C)cc32)cc1	CHX counter 20
Oc1cccc(-c2c3nc(c(-c4cccc(O)c4)c4ccc([nH]4)c(-c4cccc(O)c4)c4nc(c(-c5cccc(O)c5)c5ccc2[nH]5)CC4)C=C3)c1	none (no result: CHX counter, LmPK inhibitor, Shiga inhibitor, FBPA Giardia inh, RE007 growth inh)
O=C(CN1C(=O)CSc2ccc(S(=O)(=O)N3CCCC3)cc21)Nc1cccc(Cl)c1	none (no result: CHX counter, LmPK inhibitor, Shiga inhibitor, FBPA Giardia inh, RE007 growth inh)
CCOc1ccc(-c2n[nH]c(=S)o2)cc1	CHX counter 20
O=C1Nc2ccccc2C(O)(C(=O)NCc2ccco2)N1c1ccc(Cl)cc1 (centres undefined)	CHX counter 18.2
O=C1CCCC2=C1C(c1ccc(O)c(O)c1)Nc1ccc3ncccc3c12 (centres undefined)	LmPK inhibitor inconclusive, Shiga inhibitor 33.3, FBPA Giardia inh inconclusive, Tb PYK inh inconclusive
Cc1ccc(S(=O)c2ccc([N+](=O)[O-])c3nonc23)cc1 (centres undefined)	RE007 growth inh inconclusive, Tb PYK inh 6.31µM (no result: CHX counter, LmPK inhibitor, Shiga inhibitor, FBPA Giardia inh)
COc1ccccc1Nc1nc(N)nc(CSC(=S)N2CCCCC2)n1	CHX counter 31, Shiga inhibitor 59
O=C(c1cccs1)N(C(=O)c1cccs1)c1ccc(Br)cn1	CHX counter 37, RE007 growth inh inconclusive
CCCCNC(=O)c1ccc2c(=O)n(Cc3ccc(OC)cc3)c(=O)[nH]c2c1	none (no result: CHX counter, LmPK inhibitor, Shiga inhibitor, FBPA Giardia inh, RE007 growth inh)
O=C1C(=O)c2ccccc2C(O)=C1c1cccc([N+](=O)[O-])c1	CHX counter 23, FBPA Giardia inh inconclusive
COc1ccc2c(c1OC)C(=O)N(c1ccccn1)C2	CHX counter 52, Shiga inhibitor 139
O=c1c2c(nc3n1CCCCC3)sc1c(O)c(Br)ccc12	CHX counter 16, LmPK inhibitor inconclusive, Tb PYK inh inconclusive
COc1cccc(NC(=O)CC(=O)c2ccc([N+](=O)[O-])cc2)c1	CHX counter 50.5, Shiga inhibitor 70.6
O=c1c2c([N+](=O)[O-])cc([N+](=O)[O-])cc2sn1Cc1ccccc1	Tb PYK inh 1.6µM
CC(C)(C)C1(C)OC(=O)C(=Cc2ccc(OCC(=O)Nc3ccccc3)cc2)C(=O)O1 (centres undefined)	CHX counter 17.6, Shiga inhibitor 58.8
CCCn1nc(NC(=O)c2cccs2)c2cc3cc(OC)ccc3nc21	CHX counter 18.2, Shiga inhibitor 29.4, FBPA Giardia inh inconclusive
COc1ccc2nc3sc(C(=O)NCCN4CCc5ccccc5C4)cc3cc2c1	CHX counter 43, Shiga inhibitor 53, FBPA Giardia inh inconclusive
CC(C)CC(=O)Nc1ccc(S(=O)(=O)Nc2cc3c(cc2N2CCOCC2)n(C)c(=O)c(=O)n3C)cc1	none (no result: CHX counter, LmPK inhibitor, Shiga inhibitor, FBPA Giardia inh, RE007 growth inh)
Cc1cc(-c2ccc(N3CCOCC3)cc2)nc2ccccc12	CHX counter 30, Shiga inhibitor 28, RE007 growth inh inconclusive
Cc1[nH]c2ccccc2c1C1=CC(=O)C=CC1=O	RE007 growth inh 25µM, Tb PYK inh 4µM (no result: CHX counter, LmPK inhibitor, Shiga inhibitor, FBPA Giardia inh)
CC(CNC(=O)c1ccc(Cn2c(=O)c3cccn3c3cccnc32)cc1)c1ccccc1 (centres undefined)	none (no result: CHX counter, LmPK inhibitor, Shiga inhibitor, FBPA Giardia inh, RE007 growth inh)
Cc1nc2ncccn2c1-c1csc(Nc2ccccc2)n1	none
O=C1C[C@H](c2ccc3ccccc3c2)N1S(=O)(=O)c1ccccc1[N+](=O)[O-]	none (no result: LmPK inhibitor, RE007 growth inh, Tb PYK inh)

Compound activity deposited in PubChem BioAssay by National Center for Advancing Translational Sciences (NCATS).
